Data taken from PubChem BioAssay AID488969 (Vanderbilt High Throughput Screening Facility, 2010).
Whole data set: some 110,000 compounds, median “z-score” near -0.1, cut for the highest 2% near 2. For the sample, the highest values were picked, then their nearest neighbours and some compounds at random. Calls of active or inactive are those of the source.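 The calls were made as follows: active = z-score in the third read window above 3 or below -3; inactive = the rest.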

Target: Metabotropic glutamate receptor 8 (Rattus norvegicus) (UniProt P70579)
Sequence (P70579 whole entry, looked up): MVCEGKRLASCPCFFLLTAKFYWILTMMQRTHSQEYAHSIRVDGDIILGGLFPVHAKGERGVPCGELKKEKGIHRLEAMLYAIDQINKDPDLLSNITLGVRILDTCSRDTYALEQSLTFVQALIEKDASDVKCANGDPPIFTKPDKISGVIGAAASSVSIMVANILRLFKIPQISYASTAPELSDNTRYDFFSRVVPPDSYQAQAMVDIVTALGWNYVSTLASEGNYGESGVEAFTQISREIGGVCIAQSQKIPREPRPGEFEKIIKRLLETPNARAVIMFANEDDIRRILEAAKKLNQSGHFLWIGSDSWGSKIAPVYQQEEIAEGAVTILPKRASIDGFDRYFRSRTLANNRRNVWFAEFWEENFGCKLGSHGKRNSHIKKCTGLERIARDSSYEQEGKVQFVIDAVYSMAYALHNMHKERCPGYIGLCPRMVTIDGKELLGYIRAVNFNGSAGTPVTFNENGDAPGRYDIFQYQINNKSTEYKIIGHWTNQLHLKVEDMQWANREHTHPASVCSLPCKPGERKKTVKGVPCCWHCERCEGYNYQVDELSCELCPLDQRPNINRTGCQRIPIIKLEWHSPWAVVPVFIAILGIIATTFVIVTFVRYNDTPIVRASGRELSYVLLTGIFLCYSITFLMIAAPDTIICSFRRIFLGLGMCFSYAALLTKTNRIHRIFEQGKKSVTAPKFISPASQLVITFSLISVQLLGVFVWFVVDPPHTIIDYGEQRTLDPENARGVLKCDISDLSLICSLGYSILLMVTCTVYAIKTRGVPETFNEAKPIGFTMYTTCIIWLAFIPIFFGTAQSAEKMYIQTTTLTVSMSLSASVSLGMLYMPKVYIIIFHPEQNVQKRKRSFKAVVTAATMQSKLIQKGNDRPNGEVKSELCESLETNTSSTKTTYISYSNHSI
Test: rat mGluR8 modulators via GIRK flux, primary screen, cell-based, thallium flux, HTS (AID 488969)
Conditions: HEK293 rat mGluR8, GIRK (G protein-gated inwardly rectifying potassium channel) thallium flux, FluoZin2; at 10 µM; stronger effect = higher value; submaximal glutamate (EC20) added with thallium

Compared with `S=C(Nc1cccc(Cl)c1Cl)Nn1cnnc1`, `O=C(NNS(=O)(=O)c1cccc(Cl)c1Cl)c1cccc(S(=O)(=O)N2CCOCC2)c1` is higher in z-score: -0.236 for the first, -0.174 for the second.

First: O=C(O)c1ccc(NC(=S)NC(NC(=O)c2ccco2)C(Cl)(Cl)Cl)cc1 (stereo not drawn)
Second: O=C(Nc1ccccc1)c1ccc(S(=O)(=O)NCc2ccco2)cc1
The z-score of the first is higher: -0.0488 for the first, -0.18 for the second.

Compared with `Cc1cc2[nH]c(=S)[nH]c2cc1C`, `Cc1cc(C)c2[nH]c(=O)c(=O)[nH]c2c1` is lower in z-score: 0.151 for the first, -0.178 for the second.

First: NC(=O)C1CCN(CC(=O)Nc2cccc(C(=O)Nc3cccc(C(F)(F)F)c3)c2)CC1
Second: CCNC(=O)c1ccccc1NC(=O)c1cccc(S(=O)(=O)N2CCC(C)CC2)c1
The z-score of the first is higher: -0.137 for the first, -1.17 for the second.

First: CS(=O)(=O)N(Cc1ccccc1)c1ccc(C(=O)NC2CCCCC2O)cc1 (stereo not drawn)
Second: CN(C)c1ccc(N=Nc2ccccc2C(=O)OCC(=O)NC2CCCC2)cc1
The z-score of the first is higher: 0.252 for the first, -0.235 for the second.

Compared with `O=C(NNS(=O)(=O)c1ccc(F)c(Cl)c1)c1cccc(S(=O)(=O)N2CCOCC2)c1`, `Cc1cc(C)c(C)c(S(=O)(=O)NNC(=O)c2cccc(S(=O)(=O)N3CCOCC3)c2)c1C` is lower in z-score: -0.0447 for the first, -0.174 for the second.

First: CCNc1nc(NC(C)CC)nc(Oc2ccc(=O)[nH]n2)n1 (stereo not drawn)
Second: CCC(C)C(=O)Nc1nc(C)c(-c2csc(Nc3ccccc3OC)n2)s1 (stereo not drawn)
The z-score of the first is higher: -0.162 for the first, -0.407 for the second.

Compared with `CN=C1c2cc3c(Br)c(OC)ccc3n2CCN1C`, `CN=C1c2cc3cc(OC)ccc3n2CCN1C` is higher in z-score: 0.218 for the first, 0.371 for the second.

Compared with `Cc1cccc(-n2c(-c3ccco3)nc3nc4ccccc4nc32)c1`, `CCC(C)n1c(-c2ccco2)nc2nc3ccccc3nc21` (stereo not drawn) is lower in z-score: -0.0341 for the first, -1.06 for the second.

Going from `CCOC(=O)c1cnc(-c2ccccc2)nc1Oc1ccc(Cl)cc1` to `CCOC(=O)c1cnc(-c2ccccc2)nc1Oc1ccc(C)cc1`, the z-score rises from -0.241 to 2.4.

Compared with `CCOC(=O)c1cnc(-c2ccccc2)nc1Oc1ccccc1`, `Cc1cccc(Oc2ccccc2NC(=O)c2cnccn2)c1` is higher in z-score: -0.19 for the first, -0.109 for the second.

Compared with `Cc1ccc(C(=O)Nc2ccc(S(=O)(=O)NCc3ccco3)cc2)cc1`, `O=C(NCc1ccco1)c1ccc(S(=O)(=O)c2cccc(S(=O)(=O)N3CCOCC3)c2)cc1` is higher in z-score: 0.0377 for the first, 0.0723 for the second.

Compared with `CCOC(=O)c1c(NC(=O)C2CCCO2)sc(C(N)=O)c1C` (stereo not drawn), `C=CCNC(=S)Nc1sc2c(c1C(=O)OCC)CCN(C(=O)OCC)C2` is higher in z-score: -0.0328 for the first, 0.145 for the second.

Going from `COc1cccc(C(=O)NC(C)c2ccc(Br)cc2)c1` (stereo not drawn) to `COc1cccc(C(=O)Nc2ccc(NC(C)=O)cn2)c1`, the z-score rises from -0.143 to 0.157.

First: CCCC(=O)NC1C2CC3CC(C2)CC1C3 (stereo not drawn)
Second: CCCC(=O)Nc1cc(C)c(NC(=O)C23CC4CC(CC(C4)C2)C3)cn1
The z-score of the first is higher: 0.313 for the first, 0.0448 for the second.

First: CC(=O)c1c(C)[nH]c(C(=O)OCC(=O)Nc2cccc(S(=O)(=O)N3CCCC3)c2)c1C
Second: CCOC(=O)c1c(NC(=S)Nc2cccc(C)c2)sc2c1CC(C)(C)SC2
The z-score of the first is higher: 0.16 for the first, 0.0638 for the second.

First: Cc1ccccc1OC(=O)n1c(=S)oc2cc(Cl)ccc21
Second: COC(=O)n1c(=S)oc2cc(Cl)ccc21
The z-score of the first is lower: 1.42 for the first, 2.15 for the second.

Going from `CCCCOC(=O)n1c(=S)oc2cc(Cl)ccc21` to `CCc1nn(-c2cc(Cl)ccc2OC)c2c1C(=O)CCC2`, the z-score falls from -0.00789 to -0.275.

Going from `Clc1ccc(OCc2cc(-c3ccccc3)no2)c(Cl)c1` to `COC(=O)c1cc2nc(-c3ccccc3)cc(C)n2n1`, the z-score rises from -0.0969 to 0.0407.

First: COC(=O)/C=C1\C(=O)N(c2nc3ccc(OC)cc3s2)C(=S)N1c1ccc(F)cc1
Second: COc1ccc2nc(N3C(=O)CC(Cc4ccc(Cl)cc4)C3=O)sc2c1 (stereo not drawn)
The z-score of the first is higher: 0.0125 for the first, -0.21 for the second.

First: CCOc1ccc2nc(N3C(=O)/C(=C/c4ccc(Cl)cc4)NC3=S)sc2c1
Second: COc1ccc(N2C(=O)/C(=C/c3cccnc3)NC2=S)cc1
The z-score of the first is higher: 1.05 for the first, -0.439 for the second.

Going from `CCOc1ccc2nc(SCC(=O)c3ccccc3)sc2c1` to `COc1ccc2nc(N3C(=O)CC(C(C)c4ccccc4)C3=O)sc2c1` (stereo not drawn), the z-score falls from 0.303 to -0.143.

Compared with `Cc1cccc(OCCNc2cc(N3CCN(CCO)CC3)ccc2[N+](=O)[O-])c1`, `CCC(=O)Nc1ccc(N2CCN(Cc3ccccc3)CC2)cc1` is higher in z-score: -0.0985 for the first, 0.042 for the second.

Compared with `Cc1cc2c(cc1C)NC1(C(=O)Nc3ccccc31)C1=C(CC(C)(C)CC1=O)N2` (stereo not drawn), `CC1(C)CC(=O)C2=C(C1)OC(N)=C(C#N)C2c1cn(-c2ccccc2)nc1-c1ccc(F)cc1` (stereo not drawn) is lower in z-score: 0.0524 for the first, -0.436 for the second.

Compared with `COc1cc(C(=O)NCCc2ccc3c(c2)OCCO3)ccc1OCC(=O)N1CCOCC1`, `COc1ccccc1N1CCN(C(CNC(=O)c2ccc3c(c2)OCO3)c2cccnc2)CC1` (stereo not drawn) is lower in z-score: 0.0469 for the first, 0.0309 for the second.

Going from `CCCCOc1ccc(-c2cc(C(=O)NNC(=S)NCC)c3ccccc3n2)cc1` to `COc1ccc(CC(=O)N(c2ccccc2)c2nc(C)cs2)cc1`, the z-score falls from -0.155 to -0.721.

Going from `CC(CNCC1CCCO1)COc1cccc2ccccc12` (stereo not drawn) to `O=C1/C(=C\c2ccc(-c3ccccc3Cl)o2)SC(=S)N1CC1CCCO1` (stereo not drawn), the z-score rises from 0.285 to 0.755.

Going from `Cc1ccc(C(=O)N/C(=C\c2ccc(-c3ccc(Br)cc3)o2)C(=O)NC2CCS(=O)(=O)C2)cc1` (stereo not drawn) to `CCOC(=O)c1c(NC(=O)c2ccc(C)cc2)sc2c1CC(C)(C)OC2`, the z-score falls from -0.13 to -0.222.

Going from `O=C(Nc1ccc2oc(-c3ccncc3)nc2c1)c1ccccc1F` to `COc1c(F)c(F)c(C(=O)Nc2ccc3oc(-c4ccncc4)nc3c2)c(F)c1F`, the z-score falls from -0.225 to -0.29.

Going from `COc1cc2c(cc1NCc1ccccn1)oc1ccccc12` to `O=C(COc1ccccc1F)N1c2ccccc2CCc2ccccc21`, the z-score falls from -0.0883 to -0.375.

Going from `O=C(CCS(=O)(=O)c1ccccc1)Nc1nc2c(s1)COc1ccccc1-2` to `Cc1ccc(C)c(NC(=O)CNS(=O)(=O)c2ccccc2)c1`, the z-score rises from -0.504 to -0.144.

Compared with `C/C=C/C=N/Nc1nc(-c2ccc([N+](=O)[O-])cc2)cs1`, `Cc1ccc2ncccc2c1[N+](=O)[O-]` is higher in z-score: -0.273 for the first, -0.242 for the second.

Compared with `COc1ccc(C(=O)N2CCN(C3CCC(c4ccccc4)CC3)CC2)cc1OC` (stereo not drawn), `COc1cc(OC)c(NC(=O)c2cccc(F)c2)cc1Cl` is higher in z-score: -1.61 for the first, -0.155 for the second.

First: Cc1ccc(Cl)cc1NC(=O)CC(O)(C(F)(F)F)C(F)(F)F
Second: Cc1ccc(NC(=O)CC(O)(C(F)(F)F)C(F)(F)F)cc1
The z-score of the first is lower: -2.38 for the first, -0.185 for the second.

Compared with `CCOC(=O)CC(=O)CSc1nc2c(cc1C#N)CCCCC2`, `CCOC(=O)CC(=O)CSc1nc2c(cc1C#N)CCC2` is higher in z-score: 1.09 for the first, 2.18 for the second.

Compared with `COC(=O)CC(=O)CSc1nc2c(cc1C#N)CCC2`, `CCCC(=O)Nc1ccc(NC(=O)c2cccc(OC)c2)nc1` is higher in z-score: -0.106 for the first, 2.18 for the second.

Compared with `CCC(=O)NCCCCNC(=O)CC`, `CCCCC(=O)Nc1ccc(NC(=O)C2CC2)cn1` is higher in z-score: 0.217 for the first, 0.324 for the second.

Going from `O=C1N=C(N2CCOCC2)S/C1=C\c1ccc(-c2ccccc2Cl)o1` to `Cc1ccc(NC(=O)C(NC2CCCc3ccccc32)c2ccccc2)cc1Cl` (stereo not drawn), the z-score falls from -0.0639 to -0.174.

First: COC(=O)c1sccc1NC(=O)c1c(C)cc(=O)oc1C
Second: CCOC(=O)c1c(NC(=O)c2ccccc2C)sc2c1CC(C)(C)OC2
The z-score of the first is higher: -0.28 for the first, -0.332 for the second.

Compared with `Nc1ccc(C(=O)OCC(=O)NC2CCCc3ccccc32)cc1[N+](=O)[O-]` (stereo not drawn), `Cc1ccc(NC(=O)C(NC2CCCc3ccccc32)c2ccccc2)c([N+](=O)[O-])c1` (stereo not drawn) is higher in z-score: -0.347 for the first, 2.09 for the second.

First: O=C(NC1CCCCC1)N(C1=NCCCCC1)c1ccc(Br)cc1
Second: CCOC(=O)C1=C(c2ccccc2)OC(N)=C(C#N)C1C1CCCCC1 (stereo not drawn)
The z-score of the first is higher: -0.204 for the first, -0.435 for the second.

Going from `COc1ccc(/C=C2\N=C(SC)SC2=O)cc1OC` to `Cc1cc(-c2ccc(F)cc2)nc2cc(C(N)=O)nn12`, the z-score rises from -0.325 to 0.242.

Compared with `C=CCNC(=S)NC1CC(C)(C)NC(C)(C)C1`, `C=CCNC(=S)Nc1sc2c(c1C(=O)OCC)CC(C)(CC)OC2` (stereo not drawn) is higher in z-score: 0.609 for the first, 2.22 for the second.

Going from `CCOC(=O)c1c(NC(=S)Nc2ccccc2)sc2c1CCN(CCc1ccccc1)C2` to `CCOC(=O)c1c(NC(=S)Nc2ccccc2)sc2c1CC(C)(C)SC2`, the z-score falls from 0.012 to -0.0674.

Going from `CC(C)C1Cc2c(sc(NC(=S)NC(=O)c3ccccc3)c2C#N)CO1` (stereo not drawn) to `C=C(C)CNC(=S)Nc1sc2c(c1C(=O)OCC)CC(C)(C)OC2`, the z-score rises from -0.13 to 0.296.

First: O=C(NCc1ccco1)c1ccccc1F
Second: CCC(=O)Nc1ccc(NC(=O)c2cccc(OC)c2)nc1
The z-score of the first is higher: 0.717 for the first, 0.209 for the second.

Compared with `O=C(CSc1nnnn1-c1ccccc1)N1CCCc2ccccc21`, `Cc1ccc(NC(=O)CSc2nnc(-c3ccncc3)n2C)cc1C` is higher in z-score: -0.861 for the first, -0.215 for the second.

First: CCC(=O)Nc1ccc(NC(=O)C23CC4CC(CC(C4)C2)C3)cn1
Second: CCCCC(=O)Nc1ccc(NC(=O)C2CC2)nc1
The z-score of the first is lower: -0.0944 for the first, 0.252 for the second.

For `Cc1cc(C)c2[nH]c(=S)cc(C)c2c1`, the z-score was 5.14 (active).
`O=C(NNS(=O)(=O)c1ccccc1F)c1cccc(S(=O)(=O)N2CCOCC2)c1` was tested, and the z-score was 10.4 (active).
With `CN=C1c2c(-c3ccccc3)c3cc(OC)ccc3n2CCN1C` the z-score was 4.2 (active).
In the case of `Fc1cccc(-n2c(-c3ccco3)nc3nc4ccccc4nc32)c1`, the z-score is reported as 3.05 (active).
With `COc1ccc(C(=O)Nc2ccc(S(=O)(=O)NCc3ccco3)cc2)cc1OC` the z-score was 3.13 (active).
In the case of `COc1ccc2nc(N3C(=O)/C(=C/c4ccc(Cl)cc4)NC3=S)sc2c1`, the z-score is reported as 6.84 (active).
`COc1ccc2nc(N3C(=O)/C(=C/c4ccccc4)NC3=S)sc2c1` was tested, and the z-score was 11.9 (active).
For `CCOc1ccc2nc(N3C(=O)/C(=C/c4ccccc4)NC3=S)sc2c1`, the z-score was 3.66 (active).
For `O=C(Nc1ccc2oc(-c3ccncc3)nc2c1)c1c(F)c(F)c(F)c(F)c1F`, the z-score was 3.39 (active).
In the case of `O=C(CC(O)(C(F)(F)F)C(F)(F)F)Nc1ccc(Cl)c(Cl)c1`, the z-score is reported as 6.91 (active).
For `O=C1NC(=S)/C(=C\c2ccc(-c3ccccc3Cl)o2)S1`, the z-score was 3.83 (active).
For `CCOc1ccc(-c2cc(C)n3nc(C(N)=O)cc3n2)cc1`, the z-score was 5.02 (active).
In the case of `CCOC(=O)c1c(NC(=S)NCCc2ccccc2)sc2c1CC(C(C)C)OC2` (stereo not drawn), the z-score is reported as 3.42 (active).
In the case of `C=CCNC(=S)Nc1sc2c(c1C(=O)OCC)CC(C(C)C)OC2` (stereo not drawn), the z-score is reported as 8.63 (active).
With `CCOC(=O)c1c(NC(=S)NC)sc2c1CC(C)(C)SC2` the z-score was 12.5 (active).
`CCCC(=O)Nc1ccc(NC(=O)C23CC4CC(CC(C4)C2)C3)cn1` was tested, and the z-score was 5.76 (active).
`CCCC(=O)Nc1ccc(NC(=O)C2CC2)cn1` was tested, and the z-score was 13.2 (active).
